“And” between values parts separate entries of the source, which are not always exact repeats. Equal values may be shown once. Inconclusive results are not listed. Some structures have more than one record in an assay (separate samples or runs), and their calls can disagree. The source made the active and inactive calls. The calls were made as follows, unless noted: active = hit-call score of the fitted dose curve at least 0.9, where 1 is the maximum; inconclusive = response in the unintended direction; inactive = score below 0.9.
How the values were obtained:
[1] = biological target: Estrogen receptor beta (Homo sapiens) (UniProt Q92731); experiment: OT_ER_ERbERb_1440: Odyssey Thera (OT) 24-hour HEK293T Protein-Complementation Assay for Estrogen Receptor-beta/-beta Homodimer (AID 2283380);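 also: fluorescence gain from ER beta LBD homodimer complementation read by laser scanning cytometry; scored as signal increase over DMSO baseline for both agonists and antagonists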
Estrogen receptor beta (Homo sapiens), sequence (Q92731 whole entry, looked up, the tested form may be a part): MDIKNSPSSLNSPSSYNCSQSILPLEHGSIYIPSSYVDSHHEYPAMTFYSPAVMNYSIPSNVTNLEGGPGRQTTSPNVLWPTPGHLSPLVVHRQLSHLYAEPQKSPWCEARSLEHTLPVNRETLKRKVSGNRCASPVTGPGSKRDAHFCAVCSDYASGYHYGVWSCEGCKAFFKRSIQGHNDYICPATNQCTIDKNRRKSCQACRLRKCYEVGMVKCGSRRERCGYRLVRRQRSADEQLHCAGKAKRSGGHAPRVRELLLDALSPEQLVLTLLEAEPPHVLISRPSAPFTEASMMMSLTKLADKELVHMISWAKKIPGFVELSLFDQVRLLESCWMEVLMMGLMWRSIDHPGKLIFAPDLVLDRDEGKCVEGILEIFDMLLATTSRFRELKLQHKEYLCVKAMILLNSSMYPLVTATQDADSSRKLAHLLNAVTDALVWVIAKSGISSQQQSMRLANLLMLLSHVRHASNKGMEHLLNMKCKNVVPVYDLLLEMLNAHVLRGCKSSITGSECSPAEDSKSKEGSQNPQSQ
Outline: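 HEK293T cells stably expressing human ER-beta LBD (aa 310-547) PCA homodimer pair, dosed 24 h; formaldehyde-fixed, Draq5-stained. Readout: increase in nuclear (agonist) or nuclear plus cytoplasmic (antagonist) fluorescence intensity versus DMSO, gain-of-signal fitting.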

[2] = biological target: Estrogen receptor (Homo sapiens) (UniProt P03372); experiment: OT_ERa_GFPERaERE_0480: Odyssey Thera (OT) 8-hour HeLa Transcription Induction Assay for Estrogen Receptor (AID 2283381; active = hit-call score of the fitted dose curve at least 0.9, where 1 is the maximum; inactive = score below 0.9)
Estrogen receptor (Homo sapiens), sequence (P03372 whole entry, looked up): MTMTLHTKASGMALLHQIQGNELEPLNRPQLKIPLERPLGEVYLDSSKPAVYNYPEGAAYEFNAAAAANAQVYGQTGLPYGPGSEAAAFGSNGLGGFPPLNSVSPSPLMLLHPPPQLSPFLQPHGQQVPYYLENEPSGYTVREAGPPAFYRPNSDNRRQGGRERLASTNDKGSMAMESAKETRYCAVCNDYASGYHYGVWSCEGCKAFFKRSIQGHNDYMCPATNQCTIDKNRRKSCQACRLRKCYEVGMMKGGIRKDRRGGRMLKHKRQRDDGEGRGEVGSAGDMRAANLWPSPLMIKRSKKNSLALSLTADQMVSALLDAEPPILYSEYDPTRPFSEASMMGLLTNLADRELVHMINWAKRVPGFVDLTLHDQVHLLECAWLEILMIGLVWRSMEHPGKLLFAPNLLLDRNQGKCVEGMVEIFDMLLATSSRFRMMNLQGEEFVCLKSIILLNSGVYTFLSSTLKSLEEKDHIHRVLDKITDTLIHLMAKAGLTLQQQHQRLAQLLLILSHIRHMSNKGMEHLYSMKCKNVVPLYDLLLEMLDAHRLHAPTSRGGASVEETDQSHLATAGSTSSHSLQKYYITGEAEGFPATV
Outline: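 Fluorescent reporter signal, imaged by microscopy and scored with image-analysis algorithms, was taken 8 h after chemical dosing of HeLa cells; activity was fitted upward relative to DMSO.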

[3] = biological target: Estrogen receptor (Homo sapiens) (UniProt P03372); experiment: OT_ERa_GFPERaERE_0120: Odyssey Thera (OT) 2-hour HeLa Transcription Induction Assay for Estrogen Receptor (AID 2283382)
Outline: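 HeLa, 384-well, 2 h chemical exposure; GFP reporter induction (ERE), fluorescence microscopy; high content image analysis; positive fitting direction vs DMSO.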

[4] = biological target: Bile acid receptor (Homo sapiens) (UniProt Q96RI1); experiment: OT_FXR_FXRSRC1_1440: Odyssey Thera (OT) 24-hour HEK293T Protein-Complementation Assay for Farnesoid X receptor/SRC-1 Co-activator (AID 2283384)
Bile acid receptor (Homo sapiens), sequence (Q96RI1 whole entry, looked up, the tested form may be a part): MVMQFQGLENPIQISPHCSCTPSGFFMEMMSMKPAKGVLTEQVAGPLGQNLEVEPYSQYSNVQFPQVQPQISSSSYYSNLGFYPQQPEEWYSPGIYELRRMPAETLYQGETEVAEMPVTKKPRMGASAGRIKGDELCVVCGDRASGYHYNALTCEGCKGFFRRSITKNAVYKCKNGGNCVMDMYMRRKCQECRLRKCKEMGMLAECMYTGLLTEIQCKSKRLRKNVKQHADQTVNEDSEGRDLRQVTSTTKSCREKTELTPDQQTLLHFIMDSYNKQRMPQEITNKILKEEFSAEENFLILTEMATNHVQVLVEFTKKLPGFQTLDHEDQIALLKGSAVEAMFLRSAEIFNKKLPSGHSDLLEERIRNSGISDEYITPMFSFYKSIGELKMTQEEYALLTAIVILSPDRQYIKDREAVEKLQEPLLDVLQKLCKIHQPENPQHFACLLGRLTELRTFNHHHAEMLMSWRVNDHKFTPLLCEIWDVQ
Outline: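 Compounds are applied to human kidney HEK293T cells expressing bait and prey fused to reporter protein fragments; after 24 h, reconstituted reporter fluorescence is measured. Activity is fitted as signal gain over DMSO.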

[5] = biological target: Retinoic acid receptor RXR-alpha (Homo sapiens) (UniProt P19793); experiment: OT_NURR1_NURR1RXRa_1440: Odyssey Thera (OT) 24-hour HEK293T Protein Complementation Assay for Nurr1/retinoid X receptor (RXR) (AID 2283386)
Retinoic acid receptor RXR-alpha (Homo sapiens), sequence (P19793 whole entry, looked up, the tested form may be a part): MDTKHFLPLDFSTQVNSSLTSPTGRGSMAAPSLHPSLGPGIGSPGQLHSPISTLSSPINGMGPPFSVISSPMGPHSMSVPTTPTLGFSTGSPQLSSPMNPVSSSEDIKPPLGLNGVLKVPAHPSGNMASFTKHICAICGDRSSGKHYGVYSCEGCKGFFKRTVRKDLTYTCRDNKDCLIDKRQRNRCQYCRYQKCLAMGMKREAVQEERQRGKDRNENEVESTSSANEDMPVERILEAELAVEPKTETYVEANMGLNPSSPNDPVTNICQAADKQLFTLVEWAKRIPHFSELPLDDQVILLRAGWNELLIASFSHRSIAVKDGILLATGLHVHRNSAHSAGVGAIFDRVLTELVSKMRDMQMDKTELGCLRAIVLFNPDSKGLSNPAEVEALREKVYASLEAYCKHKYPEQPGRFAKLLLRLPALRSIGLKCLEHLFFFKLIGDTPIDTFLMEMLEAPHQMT
Outline: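 Interaction of Nurr1 with RXRα brings fused reporter fragments together in human HEK293T cells, restoring a functional reporter. Fluorescence intensity is measured 24 h after chemical treatment, and values are analysed in the positive direction against DMSO.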

[6] = biological target: Peroxisome proliferator-activated receptor gamma (Homo sapiens) (UniProt P37231); experiment: OT_PPARg_PPARgSRC1_0480: Odyssey Thera (OT) 8-hour Protein-Complementation Assay for Peroxisome Proliferator-activated Receptor Gamma / SRC-1 Co-activator (AID 2283387);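 also: nuclear to cytoplasmic split Venus YFP fluorescence ratio reporting PPARg SRC-1 interaction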
Peroxisome proliferator-activated receptor gamma (Homo sapiens), sequence (P37231 whole entry, looked up, the tested form may be a part): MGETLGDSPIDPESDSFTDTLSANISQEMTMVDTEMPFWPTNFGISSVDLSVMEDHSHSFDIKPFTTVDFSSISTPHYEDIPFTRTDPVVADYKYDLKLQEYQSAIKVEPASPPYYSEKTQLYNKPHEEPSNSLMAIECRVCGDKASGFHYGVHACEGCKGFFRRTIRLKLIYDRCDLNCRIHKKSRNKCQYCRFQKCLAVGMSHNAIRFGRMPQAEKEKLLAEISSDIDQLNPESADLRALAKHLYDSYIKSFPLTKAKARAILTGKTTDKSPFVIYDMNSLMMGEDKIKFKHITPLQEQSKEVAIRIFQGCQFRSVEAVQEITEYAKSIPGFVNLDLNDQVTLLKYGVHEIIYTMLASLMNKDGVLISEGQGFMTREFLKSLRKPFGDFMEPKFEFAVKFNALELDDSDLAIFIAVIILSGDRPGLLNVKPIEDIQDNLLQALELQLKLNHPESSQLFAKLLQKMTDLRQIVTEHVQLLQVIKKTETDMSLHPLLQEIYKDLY
Outline: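 Protein-fragment complementation of split Venus YFP reports PPARg/SRC-1 interaction in HEK293T (transfected 48 h before treatment), exposed 8 h. Readout: N/C fluorescence ratio at 488 nm from imaging, Draq5 for segmentation, positive fit relative to DMSO.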

[7] = biological target: mouse Estrogen Receptor alpha (Era), Esr1 (gene 13982) (UniProt P19785); experiment: NVS_NR_mERa: NovaScreen (NVS) Nuclear Receptor Binding Assay for mouse Estrogen Receptor alpha (Era) (AID 2283378);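 also: hit means loss of bound radioligand signal relative to DMSO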
Outline: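 Measurements come from scintillation counting after filtration, taken 18 hours after chemicals were added to a cell-free mouse Era preparation with radioligand. Screening was duplicate at 25 uM, with concurrent positive and negative controls and confirmatory concentration series for actives.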

[8] = biological target: Retinoic acid receptor RXR-alpha (Homo sapiens) (UniProt P19793); experiment: OT_NURR1_NURR1RXRa_0480: Odyssey Thera (OT) 8-hour HEK293T Protein Complementation Assay for Nurr1/retinoid X receptor (RXR) (AID 2283385)
Outline: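 8 h compound exposure, HEK293T; Nurr1/RXRα fragment complementation; fluorescence intensity; positive fitting direction vs DMSO baseline.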

[9] = biological target: Peroxisome proliferator-activated receptor gamma (Homo sapiens) (UniProt P37231); experiment: OT_PPARg_PPARgSRC1_1440: Odyssey Thera (OT) 24-hour Protein-Complementation Assay for Peroxisome Proliferator-activated Receptor Gamma/ SRC-1 Co-activator (AID 2283388);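 also: nuclear to cytoplasmic ratio of reconstituted Venus YFP fluorescence in fixed imaged cells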
Outline: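 Cells carrying the PPARg/SRC-1 fragment-complementation reporter receive compound for 24 hours, are fixed and counterstained with Draq5, then imaged. Increased nuclear relative to cytoplasmic YFP fluorescence above DMSO baseline indicates binding activity.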

[10] = biological target: Bile acid receptor (Homo sapiens) (UniProt Q96RI1); experiment: OT_FXR_FXRSRC1_0480: Odyssey Thera (OT) 8-hour HEK293T Protein-Complementation Assay for Farnesoid X receptor/SRC-1 Co-activator (AID 2283383)
Outline: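 Human kidney HEK293T cells carried FXR/SRC-1 fragment-complementation constructs. Compounds were added and incubated 8 h. Reporter reassembly upon receptor–co-activator interaction was then quantified by fluorescence, with curves fitted in the positive direction relative to DMSO.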

[11] = CEETOX_H295R_OHPROG: CeeTox H295R High-throughput Steroidogenesis Assay for OH-Progesterone (OHPROG) (AID 2283435; active = hit-call score of the fitted dose curve at least 0.9, where 1 is the maximum; inactive = score below 0.9;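 as to AC50: 17alpha-hydroxyprogesterone secreted into medium measured by HPLC-MS/MS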); conditions: actives raise or lower the signal
Outline: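 H295R, 10 uM forskolin prestim 48 h; cmpd in 0.1% DMSO 48 h; medium MTBE-extracted, HPLC-MS/MS for OH-progesterone; 7-pt std curve; bidirectional fit vs DMSO; MTT viability, chemicals diluted until viability >/=70%.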

[12] = CEETOX_H295R_ANDR: CeeTox H295R High-throughput Steroidogenesis Assay for Androstenedione (ANDR) (AID 2283436; active = hit-call score of the fitted dose curve at least 0.9, where 1 is the maximum; inactive = score below 0.9); conditions: actives raise or lower the signal
Outline: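 H295R human adrenal cells (passages ≤10) were exposed to test chemicals for 48 h; androstenedione in medium was MTBE-extracted and quantified by HPLC-MS/MS against a 7-point standard curve. Bidirectional fitting used DMSO as baseline.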

[13] = CEETOX_H295R_PROG: CeeTox H295R High-throughput Steroidogenesis Assay for Progesterone (PROG) (AID 2283442; active = hit-call score of the fitted dose curve at least 0.9, where 1 is the maximum; inactive = score below 0.9;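 as to AC50: human H295R adrenal cells primed with 10 µM forskolin before dosing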); conditions: actives raise or lower the signal
Outline: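 Measured analyte is progesterone secreted by H295R cells at 48 h of chemical treatment, following 10 uM forskolin priming. Quantitation used HPLC-MS/MS against a 7-point standard curve; cytotoxicity was checked by MTT absorbance.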

[14] = CEETOX_H295R_11DCORT: CeeTox H295R High-throughput Steroidogenesis Assay for 11-Deoxycortisol (11DCORT) (AID 2283432; active = hit-call score of the fitted dose curve at least 0.9, where 1 is the maximum; inactive = score below 0.9;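 also: 11-deoxycortisol secreted into the medium measured by LC-MS/MS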); conditions: actives raise or lower the signal
Outline: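 Human adrenal H295R cells were prestimulated with 10 uM forskolin for 48 h, then exposed to test chemical (0.1% DMSO final) for 48 h. Medium 11-deoxycortisol was quantified by MTBE extraction and HPLC-MS/MS; bidirectional fitting relative to DMSO.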

[15] = CEETOX_H295R_CORTIC: CeeTox H295R High-throughput Steroidogenesis Assay for Corticosterone (CORTIC) (AID 2283437; active = hit-call score of the fitted dose curve at least 0.9, where 1 is the maximum; inactive = score below 0.9;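 also: corticosterone secreted into medium quantified by mass spectrometry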); conditions: actives raise or lower the signal
Outline: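 H295R cells were prestimulated 48 h with 10 uM forskolin, then exposed 48 h to test chemical in 0.1% DMSO. Medium corticosterone was MTBE-extracted and quantified by HPLC-MS/MS; bidirectional fit versus DMSO baseline.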

[16] = CEETOX_H295R_CORTISOL: CeeTox H295R High-throughput Steroidogenesis Assay for Cortisol (AID 2283438; active = hit-call score of the fitted dose curve at least 0.9, where 1 is the maximum; inactive = score below 0.9;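 also: cortisol secreted into medium quantified by LC-MS/MS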); conditions: actives raise or lower the signal
Outline: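 Forskolin 10 uM 48 h prestim → test cmpd in DMSO (0.1% final) 48 h → medium MTBE-extracted → LC-MS/MS cortisol vs 7-pt std curve. Gain/loss of signal fitted vs DMSO. MTT viability in same wells.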

[17] = CEETOX_H295R_ESTRADIOL: CeeTox H295R High-throughput Steroidogenesis Assay for Estradiol (AID 2283440; active = hit-call score of the fitted dose curve at least 0.9, where 1 is the maximum; inactive = score below 0.9;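 also: estradiol secreted into medium quantified by LC-MS/MS after dansyl derivatisation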); conditions: actives raise or lower the signal
Outline: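 Readout is estradiol in conditioned medium, quantified by reverse-phase HPLC-MS/MS against a 7-point standard curve. Cells: H295R, forskolin-stimulated, then dosed 48 h in 0.1% DMSO; activity fitted in both directions relative to DMSO.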

[18] = CEETOX_H295R_ESTRONE: CeeTox H295R High-throughput Steroidogenesis Assay for Estrone (AID 2283441; active = hit-call score of the fitted dose curve at least 0.9, where 1 is the maximum; inactive = score below 0.9;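 also: estrone secreted into medium measured by LC-MS/MS after dansyl derivatization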); conditions: actives raise or lower the signal
Outline: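 H295R cells prestimulated 48 h with 10 uM forskolin, then exposed 48 h to chemicals in 0.1% DMSO final; estrone in medium extracted with MTBE, dansyl-derivatized, quantified by HPLC-MS/MS; bidirectional fitting versus DMSO, viability by MTT.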

[19] = read-out: Tumor necrosis factor receptor superfamily member 6 (Homo sapiens) (UniProt P25445); experiment: LTEA_HepaRG_FAS: Life Technologies and Expression Analysis (LTEA) Assay for Fas cell surface death receptor (FAS) using HepaRG (AID 2283447; active = hit-call score of the fitted dose curve at least 0.9, where 1 is the maximum; inactive = score below 0.9); conditions: mRNA level, 48 h; actives raise or lower the signal
Outline: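 Differentiated human HepaRG cells, pre-cultured 48 h, were exposed in duplicate for 48 h to 8-point half-log concentrations (top 100 uM, 0.5% DMSO) in serum-free induction medium; FAS mRNA measured by qRT-PCR, normalized to ACTB/GAPDH/POLR2A, bidirectional fit versus DMSO.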

[20] = read-out: Fatty acid synthase (Homo sapiens) (UniProt P49327); experiment: LTEA_HepaRG_FASN: Life Technologies and Expression Analysis (LTEA) Assay for Fatty Acid Synthase (FASN) using HepaRG (AID 2283448; active = hit-call score of the fitted dose curve at least 0.9, where 1 is the maximum; inactive = score below 0.9); conditions: mRNA level, 48 h; actives raise or lower the signal
Outline: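 FASN expression changes, up or down relative to 0.5% DMSO, were measured by qRT-PCR in human HepaRG cells after 48 h treatment with chemicals at eight concentrations (half-log steps from 100 uM).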

Measured: AC50

Fatty acid synthase (Homo sapiens), sequence (P49327 whole entry, looked up): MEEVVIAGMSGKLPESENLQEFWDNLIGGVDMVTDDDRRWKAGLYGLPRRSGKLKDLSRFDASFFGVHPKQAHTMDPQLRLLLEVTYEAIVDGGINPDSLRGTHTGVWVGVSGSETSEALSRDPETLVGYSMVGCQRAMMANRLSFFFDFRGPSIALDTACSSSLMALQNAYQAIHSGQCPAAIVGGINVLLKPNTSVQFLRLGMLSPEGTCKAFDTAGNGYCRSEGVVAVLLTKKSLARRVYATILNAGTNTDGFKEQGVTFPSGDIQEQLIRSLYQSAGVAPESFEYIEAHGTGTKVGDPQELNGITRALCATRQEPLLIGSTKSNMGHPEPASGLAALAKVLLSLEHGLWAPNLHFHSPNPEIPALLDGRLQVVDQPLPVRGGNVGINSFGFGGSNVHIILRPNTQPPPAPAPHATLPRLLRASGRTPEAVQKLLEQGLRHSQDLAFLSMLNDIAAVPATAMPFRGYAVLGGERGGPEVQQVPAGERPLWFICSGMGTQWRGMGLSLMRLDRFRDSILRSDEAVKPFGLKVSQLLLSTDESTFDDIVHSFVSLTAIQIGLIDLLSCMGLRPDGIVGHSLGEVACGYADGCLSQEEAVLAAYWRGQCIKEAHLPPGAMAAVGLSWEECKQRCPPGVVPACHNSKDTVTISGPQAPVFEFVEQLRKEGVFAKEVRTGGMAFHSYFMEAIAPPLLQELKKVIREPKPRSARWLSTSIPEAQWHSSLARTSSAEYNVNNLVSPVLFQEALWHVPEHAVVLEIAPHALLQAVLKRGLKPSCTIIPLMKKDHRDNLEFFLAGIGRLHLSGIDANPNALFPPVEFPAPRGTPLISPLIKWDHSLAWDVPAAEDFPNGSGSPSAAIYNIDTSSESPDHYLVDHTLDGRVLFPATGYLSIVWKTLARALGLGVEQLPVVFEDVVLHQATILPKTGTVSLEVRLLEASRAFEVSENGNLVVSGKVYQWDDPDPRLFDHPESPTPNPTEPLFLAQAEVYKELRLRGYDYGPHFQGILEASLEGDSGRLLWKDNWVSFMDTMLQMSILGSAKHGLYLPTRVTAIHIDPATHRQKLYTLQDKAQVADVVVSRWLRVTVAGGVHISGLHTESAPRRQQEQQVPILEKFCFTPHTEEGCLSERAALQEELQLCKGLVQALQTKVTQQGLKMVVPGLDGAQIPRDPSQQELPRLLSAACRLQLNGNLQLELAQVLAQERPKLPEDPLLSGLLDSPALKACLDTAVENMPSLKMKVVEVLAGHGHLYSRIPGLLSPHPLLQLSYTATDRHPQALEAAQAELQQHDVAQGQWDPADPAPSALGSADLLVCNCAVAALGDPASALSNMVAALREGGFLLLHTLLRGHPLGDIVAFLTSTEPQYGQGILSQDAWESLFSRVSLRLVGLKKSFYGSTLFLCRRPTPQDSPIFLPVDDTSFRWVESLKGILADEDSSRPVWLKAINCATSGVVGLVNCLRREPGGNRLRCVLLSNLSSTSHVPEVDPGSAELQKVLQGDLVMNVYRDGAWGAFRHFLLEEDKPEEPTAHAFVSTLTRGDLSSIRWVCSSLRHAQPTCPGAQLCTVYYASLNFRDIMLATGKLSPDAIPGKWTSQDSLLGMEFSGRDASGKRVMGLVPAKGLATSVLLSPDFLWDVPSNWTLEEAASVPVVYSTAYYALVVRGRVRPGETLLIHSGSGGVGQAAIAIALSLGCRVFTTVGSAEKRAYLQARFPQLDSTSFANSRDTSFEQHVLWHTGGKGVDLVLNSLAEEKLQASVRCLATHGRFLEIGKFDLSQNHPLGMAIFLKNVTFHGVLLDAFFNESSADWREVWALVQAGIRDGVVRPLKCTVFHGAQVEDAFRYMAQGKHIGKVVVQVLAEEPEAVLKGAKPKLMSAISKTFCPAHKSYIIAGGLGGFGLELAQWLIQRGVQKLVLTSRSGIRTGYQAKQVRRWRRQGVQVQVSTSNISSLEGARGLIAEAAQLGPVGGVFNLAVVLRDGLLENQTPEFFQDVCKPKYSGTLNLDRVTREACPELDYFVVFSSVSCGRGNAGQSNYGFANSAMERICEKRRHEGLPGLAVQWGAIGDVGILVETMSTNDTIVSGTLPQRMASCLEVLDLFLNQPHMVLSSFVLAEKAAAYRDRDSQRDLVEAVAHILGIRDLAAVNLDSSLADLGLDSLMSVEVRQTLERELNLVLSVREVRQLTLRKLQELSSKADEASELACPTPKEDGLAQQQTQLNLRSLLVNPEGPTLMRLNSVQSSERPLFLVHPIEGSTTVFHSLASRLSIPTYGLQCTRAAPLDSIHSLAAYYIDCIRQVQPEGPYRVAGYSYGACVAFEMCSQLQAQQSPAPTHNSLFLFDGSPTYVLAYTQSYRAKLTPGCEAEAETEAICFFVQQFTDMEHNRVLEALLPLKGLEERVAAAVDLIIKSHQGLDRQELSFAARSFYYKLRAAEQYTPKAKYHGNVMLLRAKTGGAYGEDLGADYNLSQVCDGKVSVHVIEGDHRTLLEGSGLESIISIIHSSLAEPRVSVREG

N#CN=C(N)N
inactive: [1] | [2] | [3] | [4] | [5] | [6]

CCOC(=O)Nc1cccc(OC(=O)Nc2ccccc2)c1
inactive: [7] | [1] | [2] | [3] | [8] | [5] | [6] | [9]

COP(=O)(OC)O/C(=C\Cl)c1cc(Cl)c(Cl)cc1Cl
inactive: [7] | [2] | [3] | [10] | [4] | [5] | [6] | [11] | [12] | [13]
active: [8] 4.45 µM

O=C1CCCN1
inactive: [7] | [2] | [3] | [4] | [5] | [6]

Fc1ccc(C2(Cn3cncn3)OC2c2ccccc2Cl)cc1 (stereo not drawn)
active: [1] 19.2 µM | [4] 18.9 µM | [14] 7.55 µM | [11] 2.06 µM | [16] 3.04 µM | [17] 1.5 µM | [18] 2.03 µM
inactive: [7] | [2] | [3] | [10] | [8] | [5] | [6] | [15] | [13]

ClCC(Cl)CCl
inactive: [7] | [8] | [5] | [19] | [20]

Cl/C=C/Cl
inactive: [7] | [2] | [3] | [8] | [5]

Oc1ccc(-c2ccccc2)cc1
active: [7] 17.7 µM | [1] 11.8 µM | [10] 33.3 µM | [4] 33.3 µM | [5] 50 µM | [14] 87.6 µM | [11] 13.1 µM | [15] 14 µM
inactive: [8] | [6] | [16] | [18]

c1cc[c]([Hg][c]2ccccc2)cc1
inactive: [1] | [2] | [3] | [6]
active: [10] 29 µM | [4] 51.6 µM | [8] 29.7 µM | [5] 63.4 µM

Clc1ccc(C2(Cn3cncn3)CC(Br)CO2)c(Cl)c1 (stereo not drawn)
inactive: [1] | [2] | [3] | [10] | [4] | [8] | [5] | [6] | [9]

C=C(C)C(=O)[O][Sn]([CH2]CCC)([CH2]CCC)[CH2]CCC
inactive: [1] | [2] | [4] | [6] | [20]
active: [7] 9.68 µM | [3] 0.772 µM

C[C@]12CCC(=O)C[C@@H]1CC[C@@H]1[C@@H]2CC[C@]2(C)[C@@H](O)CC[C@@H]12
active: [1] 6.06 µM and 8.11 µM and 7.61 µM | [5] 40.3 µM | [13] 1.08 µM
inactive: [1] | [8] | [5] | [6] | [11] | [19] | [20]

Cl/C=C\C[N+]12CN3CN(CN(C3)C1)C2
inactive: [1] | [3] | [6]
active: [2] 82.2 µM

O=S(=O)(c1ccc(Cl)cc1)c1ccc(Cl)cc1
inactive: [1] | [2] | [3] | [5] | [6]

C[C@@H]1C[C@@H]([C@H](O)CC2CC(=O)NC(=O)C2)C(=O)[C@@H](C)C1
inactive: [1] | [6] | [9] | [11] | [13] | [19]
active: [20] 4.28 µM

C[C@H]1CCCC(=O)CCC/C=C/c2cc(O)cc(O)c2C(=O)O1
inactive: [6] | [9]
active: [1] 0.0449 µM | [2] 0.103 µM | [3] 0.0915 µM

CCOP(=S)(OCC)SCSP(=S)(OCC)OCC
inactive: [2] | [8] | [6] | [15] | [16] | [17] | [18] | [19]
active: [1] 17.5 µM | [3] 10.9 µM | [14] 18.6 µM | [11] 1.73 µM | [13] 4.53 µM | [20] 90.8 µM

CC(C)c1cccc(C(C)C)c1O
inactive: [1] | [2] | [3] | [8] | [5] | [9]

CC1(C)Cc2cccc(O)c2O1
inactive: [1] | [2] | [3] | [6] | [9]

O=[N+]([O-])c1ccc(O)c([N+](=O)[O-])c1
inactive: [1] | [2] | [3] | [8] | [6] | [9] | [19]
active: [20] 13.1 µM

COc1ccc(C=O)cc1OC
inactive: [1] | [2] | [3] | [8] | [5] | [6]
